Measurements taken from PubChem BioAssay.
Activity calls are given as the source filed them.

Assays:
[1] = system: Human papillomavirus type 1a protein E7 (residues 44-93); assay: small molecules binding HPV E7 44-93 – biochemical, small-molecule microarray, residues 44-93, 635 nm fluorescence, primary screen (AID 1108); settings: fluorescence 635 nm, higher = more signal;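 note: E7 fragment applied at 1 µg/mL in TBST for 1 h at 4 C; score combines spot fluorescence with its signal to noise ratio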
[2] = hepatitis C replication reporter changes, two-sided – Huh7 cells, luciferase reporter, HCV replication inhibitor project, primary screen (AID 1109); settings: Huh7 HCV replicon luciferase reporter, 48 h; higher = more signal;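 note: huh7 hepatoma cells harbouring a luciferase neomycin HCV replicon reporter; luciferase luminescence as measure of HCV replicon replication; test concentration not given here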
[3] = biological target: Left-right determination factor 2 (Homo sapiens) (UniProt O00292); assay: small molecules binding LEFTY2 protein – biochemical, small-molecule microarray, 635 nm fluorescence scan, primary screen (AID 1110); settings: higher = more signal
[4] = biological target: Calmodulin-1 (Homo sapiens) (UniProt P0DP23); assay: small molecules binding calmodulin-1 with EGTA – biochemical, small-molecule microarray, Cy5-labelled CALM1, profiling panel (AID 1111); settings: Cy5-CALM1 binding fluorescence, higher = more signal;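 note: labelled calmodulin applied in Tris saline Tween buffer holding calcium plus EGTA and DTT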
[5] = biological target: Calmodulin-1 (Homo sapiens) (UniProt P0DP23); assay: small molecules binding Ca-loaded calmodulin-1 – biochemical, small-molecule microarray, Cy5-labelled CALM1, plus calcium, artefact control for SMM control-protein annotation, profiling panel (AID 1112); settings: Cy5-CALM1 binding fluorescence, higher = more signal;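 note: score merges spot fluorescence with signal to noise from triplicate slides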
[6] = probe aWnt5a binding to arrayed compounds – biochemical, biotinylated probe, 635/667 nm fluorescence, primary screen (AID 1113); settings: small-molecule microarray, higher = more signal;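 note: score merges 667 nm fluorescence intensity with signal-to-noise per printed feature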
[7] = probe aShh binding to arrayed compounds – biochemical, biotinylated probe, 635/667 nm fluorescence, primary screen (AID 1114); settings: small-molecule microarray, higher = more signal;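 note: probe is biotin-labelled aShh protein from a stem cell growth factor screen; measures binding of labelled protein to compounds printed on the slide; score merges feature fluorescence at 667 nm with signal-to-noise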
[8] = probe aNog binding to arrayed compounds – biochemical, biotinylated probe, 635/667 nm fluorescence, primary screen (AID 1115); settings: small-molecule microarray, higher = more signal;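 note: probe is biotinylated aNog protein used at 0.15 µg/mL for 1 h at 4 C; z-score combines 667 nm fluorescence of each spot with its signal to noise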
[9] = biological target: Torsin-1A-interacting protein 1 (Homo sapiens) (UniProt Q5JTV8); assay: compound microarray binding of lysate hLAP1 – cell lysate, small-molecule microarray, COS7 lysate, 635/667 nm fluorescence, primary screen (AID 1116); settings: 635 nm fluorescence, higher = more signal
[10] = biological target: Alpha-bungarotoxin (Bungarus multicinctus) (UniProt P60615); assay: compounds binding labelled alpha-BTX control protein – biochemical, small-molecule microarray, Alexa647 label, 635/667 nm fluorescence, artefact control for SMM control protein annotation, profiling panel (AID 1117); settings: alpha-BTX-A647 binding fluorescence, higher = more signal
Albumin (Bos taurus) = Albumin (Bos taurus) (UniProt P02769); assay: compounds binding labelled BSA control protein – biochemical, small-molecule microarray, Alexa647 label, 635/667 nm fluorescence, artefact control for SMM control protein annotation, profiling panel (AID 1118); settings: BSA-A647 binding, fluorescence 635 nm, higher = more signal;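 note: score merges 667 nm emission intensity and signal-to-noise per printed compound spot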
[11] = probe aXIP binding to arrayed compounds – biochemical, NeuroSMM set, 635/667 nm fluorescence, primary screen (AID 1119); settings: small-molecule microarray, higher = more signal, called active from +8 up or from −8 down;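 note: probe is the protein aXip251-270 applied at 1 µg/mL to compound-printed slides; binding of probe to printed compounds measured as 667 nm fluorescence plus signal to noise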
[12] = probe aNOTCH3 binding on compound microarray – biochemical, small-molecule microarray, 635/667 nm fluorescence, primary screen (AID 1120); settings: higher = more signal;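 note: probe is a biotin-tagged antibody raised against NOTCH3 rather than NOTCH3 protein; score merges spot fluorescence near 667 nm with spot signal to noise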
[13] = probe aNOTCH2 binding on compound microarray – biochemical, small-molecule microarray, 635/667 nm fluorescence, primary screen (AID 1121); settings: higher = more signal;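 note: score merges feature fluorescence read at 667 nm with its signal to noise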
[14] = biological target: Carbonic anhydrase 2 (Homo sapiens) (UniProt P00918); assay: compounds binding carbonic anhydrase 2 – biochemical, small-molecule microarray, Alexa647-labelled CAII, profiling panel (AID 1122); settings: CAII-A647 binding fluorescence, higher = more signal
[15] = COS7 lysate on small-molecule microarray, probe aHis, 635 nm (AID 1123); settings: COS7 cell lysate, fluorescence, higher = more signal;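 note: z-score combines 667nm fluorescence intensity with signal-to-noise per printed compound spot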
[16] = probe aLAP1 signal on lysate-treated microarray – cell lysate, small-molecule microarray, COS7 lysate, primary screen (AID 1124); settings: probe aLAP1, fluorescence, higher = more signal;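 note: lysate comes from COS7 cells expressing LAP1 and is applied at 0.3 µg/mL; score merges spot fluorescence near 667 nm with signal-to-noise over triplicate slides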
Sam68 (KHDRBS1) = assay: compounds binding KHDRBS1 protein – biochemical, small-molecule microarray, 635 nm fluorescence, primary screen (AID 1125); settings: higher = more signal;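 note: score merges 667 nm channel intensity with signal to noise over triplicate slides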
[17] = system: Chordin-like protein 2 (CHRDL2); assay: compounds binding chordin-like 2 – biochemical, small-molecule microarray, 635 nm fluorescence, primary screen (AID 1126); settings: fluorescence 635 nm, higher = more signal;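 note: printed compound slides probed with Chrdl2 protein at 4 µg/mL for 1 h at 4 C; score merges 667 nm emission intensity with signal to noise over three replicate slides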
[18] = biological target: Concanavalin-A (Canavalia ensiformis) (UniProt P02866); assay: compounds binding concanavalin A lectin – biochemical, small-molecule microarray, Alexa647 label, 635 nm, artefact control for SMM control protein annotation, primary screen (AID 1127); settings: ConA-A647 binding fluorescence, higher = more signal;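 note: z combines 667 nm emission intensity with signal-to-noise across three replicate slides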
Chain of Concanavalin-A (Canavalia ensiformis) (P02866 whole entry, looked up): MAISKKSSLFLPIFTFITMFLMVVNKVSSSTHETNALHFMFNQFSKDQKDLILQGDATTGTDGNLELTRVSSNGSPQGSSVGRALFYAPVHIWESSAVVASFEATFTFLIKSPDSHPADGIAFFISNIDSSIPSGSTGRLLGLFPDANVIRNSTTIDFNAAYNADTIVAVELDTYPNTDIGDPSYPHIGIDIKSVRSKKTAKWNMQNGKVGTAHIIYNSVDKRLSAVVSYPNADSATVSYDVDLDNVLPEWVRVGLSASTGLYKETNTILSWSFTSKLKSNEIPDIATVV

Chain of Left-right determination factor 2 (Homo sapiens) (O00292 whole entry, looked up): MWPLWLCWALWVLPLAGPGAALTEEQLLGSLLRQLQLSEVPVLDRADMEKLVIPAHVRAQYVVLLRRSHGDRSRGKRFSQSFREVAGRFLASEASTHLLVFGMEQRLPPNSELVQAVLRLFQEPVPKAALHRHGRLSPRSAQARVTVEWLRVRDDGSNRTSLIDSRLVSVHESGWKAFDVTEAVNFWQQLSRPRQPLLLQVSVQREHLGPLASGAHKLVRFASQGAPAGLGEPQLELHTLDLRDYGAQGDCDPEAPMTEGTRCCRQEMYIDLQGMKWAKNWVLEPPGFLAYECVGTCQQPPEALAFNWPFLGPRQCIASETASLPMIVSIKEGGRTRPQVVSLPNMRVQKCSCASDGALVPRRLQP
Chain of Albumin (Bos taurus) (P02769 whole entry, looked up): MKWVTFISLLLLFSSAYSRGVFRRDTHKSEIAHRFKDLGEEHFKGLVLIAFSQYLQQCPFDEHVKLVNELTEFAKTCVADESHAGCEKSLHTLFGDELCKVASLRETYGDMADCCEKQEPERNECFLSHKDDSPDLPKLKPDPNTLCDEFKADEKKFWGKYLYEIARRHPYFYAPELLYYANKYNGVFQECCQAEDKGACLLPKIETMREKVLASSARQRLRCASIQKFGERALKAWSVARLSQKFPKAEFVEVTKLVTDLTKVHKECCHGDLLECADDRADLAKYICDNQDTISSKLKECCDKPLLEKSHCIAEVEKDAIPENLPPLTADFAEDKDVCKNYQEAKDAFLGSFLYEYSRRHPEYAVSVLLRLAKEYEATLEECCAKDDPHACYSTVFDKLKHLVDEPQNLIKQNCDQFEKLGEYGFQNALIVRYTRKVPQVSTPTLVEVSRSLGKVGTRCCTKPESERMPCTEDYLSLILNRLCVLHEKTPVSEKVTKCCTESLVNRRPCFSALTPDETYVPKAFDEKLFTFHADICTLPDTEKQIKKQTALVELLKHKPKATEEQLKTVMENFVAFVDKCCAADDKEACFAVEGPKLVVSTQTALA
Chain of Alpha-bungarotoxin (Bungarus multicinctus) (P60615 whole entry, looked up): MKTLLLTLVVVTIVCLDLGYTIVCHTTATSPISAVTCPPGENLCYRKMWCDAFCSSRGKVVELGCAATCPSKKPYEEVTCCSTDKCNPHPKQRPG
Chain of Torsin-1A-interacting protein 1 (Homo sapiens) (Q5JTV8 whole entry, looked up): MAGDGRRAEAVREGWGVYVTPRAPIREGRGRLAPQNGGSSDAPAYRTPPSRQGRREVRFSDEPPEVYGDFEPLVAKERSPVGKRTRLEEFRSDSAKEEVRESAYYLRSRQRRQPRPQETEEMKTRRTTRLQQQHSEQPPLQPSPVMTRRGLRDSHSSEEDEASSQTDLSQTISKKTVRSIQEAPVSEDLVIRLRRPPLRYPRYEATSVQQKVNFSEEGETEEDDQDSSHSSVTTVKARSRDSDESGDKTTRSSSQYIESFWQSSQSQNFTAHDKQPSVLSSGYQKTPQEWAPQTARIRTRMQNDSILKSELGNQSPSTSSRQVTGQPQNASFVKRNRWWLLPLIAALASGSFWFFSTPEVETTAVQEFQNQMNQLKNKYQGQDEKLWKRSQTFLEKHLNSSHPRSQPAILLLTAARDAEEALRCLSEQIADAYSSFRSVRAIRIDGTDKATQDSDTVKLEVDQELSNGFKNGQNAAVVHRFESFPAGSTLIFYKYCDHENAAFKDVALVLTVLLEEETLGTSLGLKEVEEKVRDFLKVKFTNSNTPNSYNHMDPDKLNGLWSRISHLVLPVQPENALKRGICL

SMILES | composite z-score [1] | z-score [2] | composite z-score [3] | composite z-score [4] | composite z-score [5] | composite z-score [6] | composite z-score [7] | composite z-score [8] | composite z-score [9] | composite z-score [10] | composite z-score (Albumin (Bos taurus)) | composite Z-score [11] | composite z-score [12] | composite z-score [13] | composite z-score [14] | composite z-score [15] | composite z-score [16] | composite z-score (Sam68 (KHDRBS1)) | composite z-score [17] | composite z-score [18]
CO[C@H]([C@@H](C)[C@H](OC)c1ccccc1)[C@H](C)[C@@H](OC)[C@H](C)C(C)=O | -0.431 | 1.14 | 0.402 | -1.1 | -0.0474 | 0.0101 | -0.367 | -0.0286 | -0.482 | -0.847 | -0.529 | 0.837 (inactive) | -0.13 | -0.0551 | -0.505 | -0.74 | -0.32 | -1.24 | -0.326 | -2.34
COc1ccc(COC(=O)NN=C2C[C@@H](O)[C@@H](O)[C@@H]3[C@@H]4C(=O)N(c5ccc(F)cc5F)C(=O)[C@@H]4CC[C@@H]23)cc1 | -0.0514 | -0.76 | -0.151 | 0.0539 | -0.325 | -0.096 | -0.221 | 0.041 | 0.599 | 0.626 | 0.688 | -0.0662 (inactive) | 0.112 | -0.14 | -0.416 | -0.413 | -0.2 | -0.356 | -0.0448 | 0.454
COCC(=C=CC[C@@H](O)c1ccccc1OCCO)CCO | 0.692 | -0.779 | -0.0632 | 0.0775 | 0.119 | -0.206 | 0.0796 | -0.333 | 0.416 | 0.113 | -0.0934 | 0.493 (inactive) | 0.0596 | -0.0811 | 0.763 | 0.994 | -0.0546 | 0.567 | 0.22 | -0.192
Cc1ccc(S(=O)(=O)N[C@@H]2COC(=O)[C@H](C)COC(=O)CC=C[C@H]2C)cc1 | -0.45 | 0.668 | 0.602 | -0.163 | -0.964 | -0.13 | -0.117 | -0.425 | 0.438 | 0.0762 | -0.601 | -0.186 (inactive) | -0.224 | -0.0817 | -0.271 | -0.32 | -0.7 | 0.0715 | 1.23 | -0.0405
COC(=O)C1=C(C)N(Cc2ccccc2)[C@]23O[C@](C(=O)OC)(C(=O)N2[C@@H]1c1ccccc1)[C@H]1CCOC(=O)[C@H]13 | 0.0415 | 0.233 | 0.548 | -0.348 | -0.832 | -0.0482 | -0.0769 | 0.171 | 0.333 | 0.0003 | 0.735 | 0.493 (inactive) | -0.0587 | -0.131 | 0.0198 | -0.12 | 0.21 | -0.0775 | 0.702 | 0.0349
O=C1[C@H]2[C@H]3[C@H](O)[C@H](O)CC(=NOCc4ccccc4)[C@@H]3CC[C@H]2C(=O)N1C1CCCCC1 | 0.422 | -1.11 | -0.102 | -0.161 | -0.408 | -0.206 | -0.265 | -0.169 | 0.467 | -0.0059 | 0.0567 | -0.718 (inactive) | -0.0903 | -0.196 | 0.539 | 0.737 | -0.785 | 0.357 | -0.142 | -0.0593
C=CCN1C(=O)[C@]2(O[C@H](CCn3cc(CCO)nn3)[C@@H]([Si](C)(C)c3ccc(OC)cc3)[C@@H]2C)c2cc(N3CCOC3=O)ccc21 | 1.07 | -3.46 | -0.264 | 0.504 | -0.463 | -0.0403 | -0.0356 | -0.0841 | 1.52 | 0.465 | 0.617 | -0.217 (inactive) | -0.161 | -0.104 | 0.368 | 1.88 | 1.21 | 0.448 | -0.34 | 1.13
C[C@@H]1CCC2C(=O)N(Cc3ccccc3)C[C@@H](O)CN2[C@H]1c1ccc(Br)cc1 (stereo not given in full) | 0.671 | 0.344 | 0.149 | 0.102 | -0.28 | -0.169 | -0.138 | -0.0675 | 0.199 | 0.0711 | 0.33 | 0.0923 (inactive) | -0.0362 | -0.176 | 0.375 | 0.669 | -0.0066 | 0.621 | 0.374 | 0.646
O=C1O[C@@H](c2ccccc2)[C@@H](c2ccccc2)N2[C@@H](c3ccc(O)cc3)[C@]3(C(=O)Nc4ccccc43)[C@@H](C(=O)O)[C@H]12 | 1.02 | -0.996 | -0.6 | 0.64 | 0.212 | -0.174 | -0.793 | 0.0156 | 0.98 | -0.0356 | 0.592 | 1.76 (inactive) | -0.0903 | -0.1 | 0.59 | 1.45 | 0.448 | 1.33 | -0.903 | 0.666
NC(=O)NCC#Cc1ccc2c(c1)[C@]1(C(=O)N2)[C@H](c2ccc(O)cc2)N2[C@H](c3ccccc3)[C@H](c3ccccc3)OC(=O)[C@H]2[C@@H]1C(=O)N1CCCCCCC1 | 1.19 | -0.421 | 0.258 | 0.822 | 0.675 | 0.338 | 0.462 | -0.623 | 2.42 | 1.34 | -0.476 | 0.645 (inactive) | 0.976 | -0.172 | 0.39 | 0.594 | 0.596 | 0.792 | 0.983 | 0.848
CC(=O)OC[C@H]1O[C@H](CCON=C[C@@H](C)[C@H](OCc2ccccc2)C(C)C)C=C[C@@H]1OC(C)=O | 0.837 | -0.461 | 0.646 | -0.501 | -0.911 | 0.0181 | -0.214 | -0.215 | 0.619 | 0.13 | 0.0841 | -0.313 (inactive) | 0.214 | -0.0716 | -0.249 | -0.039 | 0.148 | 0.997 | 0.755 | 0.0066
